Assay results from publication PMC4336329 (PLoS ONE, 2015).
Hit rate of the full screen: of about 310,000 compounds, about 14,000 (4.5%) showed an effect of 50% or more. Effects have a minus sign here. Many of the other results were omitted from the sample, so strong results are more common in it than they were.
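Note: peak tail current of the secondary pulse compared with the same well before compound.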

The compounds below were run against human ether-à-go-go-related gene (hERG) potassium channel (human, UniProt Q12809) (assay: primary screen, population patch clamp on CHO cells stably expressing hERG; higher = less effect of the substance).
Sequence of human ether-à-go-go-related gene (hERG) potassium channel (Q12809 whole entry, looked up): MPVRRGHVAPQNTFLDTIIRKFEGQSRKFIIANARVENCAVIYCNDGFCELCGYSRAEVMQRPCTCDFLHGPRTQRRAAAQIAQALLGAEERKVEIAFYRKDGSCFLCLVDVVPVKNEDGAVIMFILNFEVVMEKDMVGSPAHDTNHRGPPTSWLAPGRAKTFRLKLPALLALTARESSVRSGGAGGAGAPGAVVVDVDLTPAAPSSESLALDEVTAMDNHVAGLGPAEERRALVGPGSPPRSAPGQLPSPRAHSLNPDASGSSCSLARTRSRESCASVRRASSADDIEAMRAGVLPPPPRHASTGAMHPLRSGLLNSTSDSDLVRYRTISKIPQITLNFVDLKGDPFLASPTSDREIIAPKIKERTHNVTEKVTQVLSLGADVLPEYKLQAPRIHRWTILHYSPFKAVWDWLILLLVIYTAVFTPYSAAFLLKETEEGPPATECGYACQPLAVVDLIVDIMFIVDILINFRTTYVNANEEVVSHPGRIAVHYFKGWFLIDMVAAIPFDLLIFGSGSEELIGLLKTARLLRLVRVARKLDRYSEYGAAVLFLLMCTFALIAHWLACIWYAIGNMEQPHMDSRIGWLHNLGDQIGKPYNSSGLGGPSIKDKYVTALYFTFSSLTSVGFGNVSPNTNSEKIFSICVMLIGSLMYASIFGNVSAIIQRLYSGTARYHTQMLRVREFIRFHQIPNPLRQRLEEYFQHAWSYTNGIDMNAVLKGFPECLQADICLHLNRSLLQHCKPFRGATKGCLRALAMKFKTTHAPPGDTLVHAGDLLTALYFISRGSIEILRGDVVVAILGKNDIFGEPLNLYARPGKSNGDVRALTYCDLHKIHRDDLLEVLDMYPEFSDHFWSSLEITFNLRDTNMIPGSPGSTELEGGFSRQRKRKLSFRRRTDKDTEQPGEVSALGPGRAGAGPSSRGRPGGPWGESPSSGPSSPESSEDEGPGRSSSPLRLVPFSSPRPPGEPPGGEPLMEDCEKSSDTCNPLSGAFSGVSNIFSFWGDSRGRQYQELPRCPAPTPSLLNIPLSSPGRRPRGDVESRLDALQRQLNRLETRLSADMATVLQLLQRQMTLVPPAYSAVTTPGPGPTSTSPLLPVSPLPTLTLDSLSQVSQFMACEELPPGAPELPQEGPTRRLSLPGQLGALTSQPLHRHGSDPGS
For `CCN(CC(=O)NCc1ccco1)S(=O)(=O)c1ccc(OC)cc1`, the “hERG current change (%, negative = inhibition) at 10uM” value was 3.31%.
For `CC(C)Cn1c(N)c(C(=O)COC(=O)c2ccccc2F)c(=O)n(C)c1=O`, the “hERG current change (%, negative = inhibition) at 10uM” value was -14.7%.
With `COc1ccc(S(=O)(=O)n2c(CCN3CCOCC3)nc3ccccc32)cc1` the “hERG current change (%, negative = inhibition) at 10uM” value was -59.2%.
In the case of `COc1ccc(C2/C=C\CN(S(=O)(=O)c3ccc4ccccc4c3)CC(=O)N2Cc2ccc(F)cc2)cc1` (stereo not shown), the “hERG current change (%, negative = inhibition) at 10uM” value is reported as 8.33%.
For `O=C(c1ccccc1)c1ccc(OCC(O)CN2CCCC2)cc1` (stereo not shown), the “hERG current change (%, negative = inhibition) at 10uM” value was -45.3%.
In the case of `Cn1cc(C=C2C(=O)OC3(CCCCC3)OC2=O)c2ccccc21`, the “hERG current change (%, negative = inhibition) at 10uM” value is reported as 9.19%.
For `Cc1nc2ccccc2c(=O)n1-c1ccc(NS(=O)(=O)c2ccccc2)cc1`, the “hERG current change (%, negative = inhibition) at 10uM” value was -26.5%.
`CC(=O)Nc1cc(C(=O)O)ccc1S(=O)(=O)c1ccc(C)cc1` was tested, and the “hERG current change (%, negative = inhibition) at 10uM” value was 6.18%.
For `Cc1noc(C)c1COc1ccc(C(=O)N2CCN(c3ccccn3)CC2)cc1`, the “hERG current change (%, negative = inhibition) at 10uM” value was -31.8%.
For `COc1cccc(NC(=O)CSc2nc3c(sc4ccccc43)c(=O)n2CCCN2CCCC2)c1`, the “hERG current change (%, negative = inhibition) at 10uM” value was -69.8%.
In the case of `O=C(Nc1ccc(Cl)c(Cl)c1)Nc1cc(S(=O)(=O)N2CCOCC2)ccc1N1CCCC1`, the “hERG current change (%, negative = inhibition) at 10uM” value is reported as -16.6%.
In the case of `COc1cc(O)c(C(CC(=O)N2CCCC2)c2ccc3c(c2)OCO3)c(OC)c1` (stereo not shown), the “hERG current change (%, negative = inhibition) at 10uM” value is reported as 6.4%.
With `O=C(CCN1CCN(Cc2ccccc2)CC1)Nc1cccc(Br)c1` the “hERG current change (%, negative = inhibition) at 10uM” value was -63%.
In the case of `Clc1ccc(-n2c(SC/C=C/c3ccccc3)nnc2-c2cccnc2)cc1`, the “hERG current change (%, negative = inhibition) at 10uM” value is reported as -50.3%.
For `Br.COCCn1c(-c2ccccc2)csc1=Nc1cccnc1`, the “hERG current change (%, negative = inhibition) at 10uM” value was -68.3%.
With `CCOc1ccc(C2(C#N)CC[N+](C)(C)CC2)cc1.[Br-]` the “hERG current change (%, negative = inhibition) at 10uM” value was 2.83%.
`O=C(CSc1nnc(-c2cccnc2)o1)Nc1cccc(F)c1` was tested, and the “hERG current change (%, negative = inhibition) at 10uM” value was -1.97%.
With `Nc1ncc(Br)cc1S(=O)(=O)NCCC(=O)N1CCN(c2ccccn2)CC1` the “hERG current change (%, negative = inhibition) at 10uM” value was -55.4%.
`CCOC(=O)C1=C(CN2CCc3ccccc32)NC(=O)NC1c1cccc([N+](=O)[O-])c1` (stereo not shown) was tested, and the “hERG current change (%, negative = inhibition) at 10uM” value was -7.46%.
`CC1C/C(=C/c2ccncc2)C(=O)/C(=C/c2ccncc2)C1` (stereo not shown) was tested, and the “hERG current change (%, negative = inhibition) at 10uM” value was -41.9%.
`Cc1ccc(NC(=O)/C=C/C(=O)O)c([N+](=O)[O-])c1` was tested, and the “hERG current change (%, negative = inhibition) at 10uM” value was -67%.
With `O=C(Nc1ccc(Cc2ccncc2)cc1)c1cc([N+](=O)[O-])ccc1N1CCOCC1` the “hERG current change (%, negative = inhibition) at 10uM” value was -39%.
In the case of `CCOC(=O)c1cc(-c2ccccc2)sc1N`, the “hERG current change (%, negative = inhibition) at 10uM” value is reported as 0.819%.
With `Cc1nc2ccccc2c(=O)n1C1CCCCCC1` the “hERG current change (%, negative = inhibition) at 10uM” value was -7.64%.
`COc1cc(CNC2CCCC2)cc(Cl)c1OCc1ccccc1F.Cl` was tested, and the “hERG current change (%, negative = inhibition) at 10uM” value was -1.44%.
With `CCCOc1ccc(C2C(C(=O)c3cc4ccccc4o3)=C(O)C(=O)N2c2cc(C)on2)cc1OC` (stereo not shown) the “hERG current change (%, negative = inhibition) at 10uM” value was 25.3%.
With `N#Cc1c(N)n(-c2cccc(C(=O)O)c2)c2nc3ccccc3nc12` the “hERG current change (%, negative = inhibition) at 10uM” value was 14.6%.
For `CC(=O)N/C(=C/c1ccc2c(c1)OCO2)C(=O)NCCCO`, the “hERG current change (%, negative = inhibition) at 10uM” value was 23.3%.
In the case of `Cc1oc(-c2ccc(Cl)cc2)nc1CS(=O)CC(=O)NCCCN1CC(C)CC(C)C1` (stereo not shown), the “hERG current change (%, negative = inhibition) at 10uM” value is reported as -65.5%.
`Cc1c(C(=O)N2CCN(c3ccccc3)CC2)oc2c(Cl)cccc12` was tested, and the “hERG current change (%, negative = inhibition) at 10uM” value was 4.82%.
For `CCCCOc1ccc(NC(=O)CN2CCN(Cc3ccccc3)CC2)cc1`, the “hERG current change (%, negative = inhibition) at 10uM” value was -49.4%.
`Cc1cccn2c(=O)c3cc(S(=O)(=O)c4ccccc4)c(=N)n(Cc4ccco4)c3nc12` was tested, and the “hERG current change (%, negative = inhibition) at 10uM” value was -0.654%.
For `CC(=O)NC(CC(=O)OCC(=O)c1c(N)n(CC(C)C)c(=O)n(C)c1=O)c1ccccc1` (stereo not shown), the “hERG current change (%, negative = inhibition) at 10uM” value was -3.32%.
In the case of `CC(/C=N/NC(=O)c1ccc(Cn2cc([N+](=O)[O-])cn2)o1)=C\c1ccccc1`, the “hERG current change (%, negative = inhibition) at 10uM” value is reported as -5.3%.
`CCOC(=O)c1c(CSc2ccccc2)n(C)c2cc(Br)c(OC)c(O)c12` was tested, and the “hERG current change (%, negative = inhibition) at 10uM” value was 16.2%.
For `COc1ccccc1C(CNC(=O)c1cc(S(=O)(=O)N2CCOCC2)ccc1C)N1CCCC1` (stereo not shown), the “hERG current change (%, negative = inhibition) at 10uM” value was 2.53%.
`O=C(C1=C[C@@H](C2CC2)C[C@@H](OCCCCO)O1)N1CCN(Cc2ccccc2)CC1` was tested, and the “hERG current change (%, negative = inhibition) at 10uM” value was 0.7%.
For `C/C=C/c1ccc(OCCCCN2C(=O)NC(C)(C)C2=O)c(OC)c1`, the “hERG current change (%, negative = inhibition) at 10uM” value was -7.09%.
For `Cn1c(N2CCCC2)nc2c1c(=O)n(Cc1ccc(Cl)cc1)c(=O)n2C`, the “hERG current change (%, negative = inhibition) at 10uM” value was -68.6%.
With `Cc1ccc(NC(=O)CNC(=O)c2ccco2)nc1` the “hERG current change (%, negative = inhibition) at 10uM” value was 17.3%.
`CCc1noc(C)c1C(=O)Nc1cccc(S(=O)(=O)N2CCCCCC2)c1` was tested, and the “hERG current change (%, negative = inhibition) at 10uM” value was -56%.
In the case of `Cc1nc2ccccn2c1-c1csc(NCc2ccco2)n1`, the “hERG current change (%, negative = inhibition) at 10uM” value is reported as -74.6%.
In the case of `CS(=O)(=O)c1ccc([C@@H](O)[C@@H](CF)NC(=O)C(Cl)Cl)cc1`, the “hERG current change (%, negative = inhibition) at 10uM” value is reported as -5.39%.
`CNCCc1ccccn1.Cl` was tested, and the “hERG current change (%, negative = inhibition) at 10uM” value was 7.88%.
For `COc1cccc(CN2CCN(C(=O)c3cc(-c4ccccn4)nc4ccc(Cl)cc34)CC2)c1`, the “hERG current change (%, negative = inhibition) at 10uM” value was 17.1%.
`Cc1ccc(-n2cccn2)c([C@@H]2C[C@H]3CN(C)C(=O)[C@]34CCCN24)c1` was tested, and the “hERG current change (%, negative = inhibition) at 10uM” value was -61.1%.
`CN1C(C(=O)N2CCc3ccccc3C2)=CC(c2ccc(F)cc2)=NS1(=O)=O` was tested, and the “hERG current change (%, negative = inhibition) at 10uM” value was -3.37%.
`O=C(CN1CCCCC1)N/N=C/c1ccc(Cl)cc1Cl` was tested, and the “hERG current change (%, negative = inhibition) at 10uM” value was -39.1%.
`Cc1ccc(NC(=S)NC2CCCC2)cc1C` was tested, and the “hERG current change (%, negative = inhibition) at 10uM” value was 14.8%.
With `O=C(Nc1cccc(C(F)(F)F)c1)c1cc[n+]([O-])cc1` the “hERG current change (%, negative = inhibition) at 10uM” value was 21.2%.
`CC(=O)Nc1ccc(NC(=O)c2c(-c3ccccc3Cl)noc2C)cc1` was tested, and the “hERG current change (%, negative = inhibition) at 10uM” value was 5.89%.
In the case of `O=S(=O)(NC1=NCCC1)c1cccc(NS(=O)(=O)c2ccc(OC(F)(F)F)cc2)c1`, the “hERG current change (%, negative = inhibition) at 10uM” value is reported as 1.71%.
With `O=C(CC(Nc1cccc(Cl)c1Cl)C(=O)OCC(=O)c1cccs1)c1ccccc1` (stereo not shown) the “hERG current change (%, negative = inhibition) at 10uM” value was -5.59%.
In the case of `CC(=O)CSc1ncnc2c1cnn2-c1ccccc1`, the “hERG current change (%, negative = inhibition) at 10uM” value is reported as 12.6%.
In the case of `Cl.Oc1ccc(C2=CCNCC2)cc1O`, the “hERG current change (%, negative = inhibition) at 10uM” value is reported as 10.1%.
